Active and inactive are the calls of the source.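 Rule for the calls: active = inhibition at or above 50% at 10 µM; inactive = inhibition below 50%.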
Assay: blockers of RIG-like receptor reporter activation – cell-based, Sendai virus stimulus, luciferase, 10K MLSCN set, TLR/RLR signaling modifier project, primary screen (AID 602276);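 note: firefly luciferase from ISG56 promoter only with Renilla not read in this screen; 0% = Sendai virus plus DMSO and 100% = medium plus DMSO without virus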
Conditions: HEK293 RL24 IRF3 luciferase reporter, at 10 µM, stronger effect = higher value

inhibition, inactive:
Cc1cc(C)nc(SCc2nnc(SCC(=O)Nc3ncc(C)s3)n2Cc2ccco2)n1 8.75%, COc1cccc(C2C(C(=O)c3cccs3)=C(O)C(=O)N2CCCn2ccnc2)c1OC (stereo unspecified) 8.13%, COc1cc(C(=O)N(C)c2nnc(-c3cccnc3)s2)cc(OC)c1OC -9.5%, CC(=O)Nc1nnc(SCC(=O)NCC2CCCO2)s1 (stereo unspecified) -10.9%, O=C(CSc1nc2cc(S(=O)(=O)N3CCOCC3)ccc2o1)NC1CCCc2ccccc21 (stereo unspecified) 11.5%, O=C(NCCN1CCOCC1)c1ccc(CS(=O)(=O)Cc2ccccc2F)o1 11.2%, CCOC(=O)c1c(C)oc2ccc(NS(=O)(=O)c3ccc4c5c(cccc35)C(=O)N4)cc12 21.2%, COC(=O)CCn1nnc(-c2ccc(C)cc2)n1 21.3%, O=C(Nc1ccc(NC(=O)C2CC2)cn1)c1ccccc1Cl -65.9%, COc1ccc(NC(=O)CC2CCCCC2)cc1OC -6.37%, CC1(C)CC2CC(C)(CN2S(=O)(=O)c2ccc(N)cc2)C1 (stereo unspecified) 10.2%, COc1cc(C(=O)NCC(=O)OCC(=O)c2ccc[nH]2)cc(OC)c1OC 13.9%, C=CCSc1nnc(-c2ccc(Cl)cc2Cl)o1 -1.24%, COc1cc(CC(=O)Oc2ccc3c(c2)OCO3)cc(OC)c1OC 2.88%, C(=N\n1cnnc1)/c1cccc(OCCOc2ccccc2)c1 -29.6%, CCN(CC)C(c1ccc(C)cc1)c1nnnn1C1CCCCC1 (stereo unspecified) 16.7%

Reference: PubChem BioAssay
